According to the supplement of paper PMC10849652:
About 8,800 targets were measured; listed, in parts, are those with a hit and a random draw of the rest. About 0.5% of all pairs of compound and target were hits. Values without a mark were called inactive.

Assays:
Experiment in all cases: log2 fold change, soluble protein after heating vs DMSO (PISA); higher = thermal stabilisation; K562 lysate, 10 uM; active = over 0.2 and 3.5 SD of the protein, either way, in both replicates (recomputed)
erlotinib = compound: C#Cc1cccc(Nc2ncnc3cc(OCCOC)c(OCCOC)cc23)c1 [erlotinib]
Procedure, shortened: (§1)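 A 30 min treatment with 10 μM compound was applied to crude K562 extract at 1 mg/mL protein in PBS pH 7.4 with 1 mM MgCl2. Heating for 3 min spanned 48°C-58°C, after which aliquots were pooled, adjusted to 0.5% NP-40 at 4°C and spun at 21,000xg for 90 min. TMTpro 16plex LC-MS/MS of the supernatant, with channel sums equalised, gave values recorded as log-two fold change in thermal stability against solvent controls, from duplicates.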

[1] = compound: C/C(=N\NC(=O)C1=CC(=CC=C1)S(=O)(=O)N2CCOCC2)/C3=C(C=CC(=C3)Cl)O
Procedure, shortened: as §1

[2] = compound: C1=CC(=CC=C1C2=NC3=C(N2)C=C(C=C3)C(=O)N)OC4=CC=C(C=C4)Cl
Procedure, shortened: as §1

[3] = compound: C1=CC2=C(C=CC(=C2)/C=C\3/C(=O)NC(=NCC4=CC=CS4)S3)N=C1
Procedure, shortened: as §1

[4] = compound: C1=CC2=NC=CN=C2C=C1/C=C/3\C(=O)NC(=O)S3
Procedure, shortened: as §1

[5] = compound: C1=CC=C(C=C1)C2=NC(=C(N2)C3=CC=NC=C3)C4=CC(=C(C=C4)Cl)O
Procedure, shortened: as §1

[6] = compound: C1=CC=C2C(=C1)C3=NNC4=CC=CC(=C43)C2=O
Procedure, shortened: as §1

[7] = compound: C1CCN(C1)C(=O)NC2=CC=CC(=C2)NC3=NC=C(C(=N3)NCCC4=CN=CN4)Br
Procedure, shortened: as §1

[8] = compound: C1CN(CCC1(CC2=CC=C(C=C2)Cl)N)C3=NC=NC4=C3C=CN4
Procedure, shortened: as §1

IRAK-1-4 Inhibitor I = compound: C1COCCN1CCN2C3=CC=CC=C3N=C2NC(=O)C4=CC(=CC=C4)[N+](=O)[O-] [IRAK-1-4 Inhibitor I]
Procedure, shortened: as §1

Chain of UniProt Q8NI60 (Q8NI60 whole entry, looked up): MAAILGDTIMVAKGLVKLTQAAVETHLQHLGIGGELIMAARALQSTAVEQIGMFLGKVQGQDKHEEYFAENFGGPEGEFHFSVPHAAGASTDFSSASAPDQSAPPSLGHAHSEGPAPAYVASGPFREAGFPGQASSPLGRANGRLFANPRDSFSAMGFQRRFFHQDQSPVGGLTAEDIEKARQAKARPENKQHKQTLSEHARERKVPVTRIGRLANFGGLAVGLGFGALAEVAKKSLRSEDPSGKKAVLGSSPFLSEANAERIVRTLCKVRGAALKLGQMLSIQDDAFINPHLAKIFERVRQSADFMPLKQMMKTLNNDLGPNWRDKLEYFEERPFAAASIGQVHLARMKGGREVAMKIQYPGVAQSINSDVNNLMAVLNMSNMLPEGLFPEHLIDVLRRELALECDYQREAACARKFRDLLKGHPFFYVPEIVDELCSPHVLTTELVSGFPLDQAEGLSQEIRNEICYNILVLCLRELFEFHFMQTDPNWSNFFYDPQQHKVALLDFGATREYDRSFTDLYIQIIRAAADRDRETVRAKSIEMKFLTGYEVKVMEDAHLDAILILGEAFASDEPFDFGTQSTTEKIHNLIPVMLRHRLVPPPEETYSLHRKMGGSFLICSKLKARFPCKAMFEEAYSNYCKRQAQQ
Chain of UniProt P51790 (P51790 whole entry, looked up): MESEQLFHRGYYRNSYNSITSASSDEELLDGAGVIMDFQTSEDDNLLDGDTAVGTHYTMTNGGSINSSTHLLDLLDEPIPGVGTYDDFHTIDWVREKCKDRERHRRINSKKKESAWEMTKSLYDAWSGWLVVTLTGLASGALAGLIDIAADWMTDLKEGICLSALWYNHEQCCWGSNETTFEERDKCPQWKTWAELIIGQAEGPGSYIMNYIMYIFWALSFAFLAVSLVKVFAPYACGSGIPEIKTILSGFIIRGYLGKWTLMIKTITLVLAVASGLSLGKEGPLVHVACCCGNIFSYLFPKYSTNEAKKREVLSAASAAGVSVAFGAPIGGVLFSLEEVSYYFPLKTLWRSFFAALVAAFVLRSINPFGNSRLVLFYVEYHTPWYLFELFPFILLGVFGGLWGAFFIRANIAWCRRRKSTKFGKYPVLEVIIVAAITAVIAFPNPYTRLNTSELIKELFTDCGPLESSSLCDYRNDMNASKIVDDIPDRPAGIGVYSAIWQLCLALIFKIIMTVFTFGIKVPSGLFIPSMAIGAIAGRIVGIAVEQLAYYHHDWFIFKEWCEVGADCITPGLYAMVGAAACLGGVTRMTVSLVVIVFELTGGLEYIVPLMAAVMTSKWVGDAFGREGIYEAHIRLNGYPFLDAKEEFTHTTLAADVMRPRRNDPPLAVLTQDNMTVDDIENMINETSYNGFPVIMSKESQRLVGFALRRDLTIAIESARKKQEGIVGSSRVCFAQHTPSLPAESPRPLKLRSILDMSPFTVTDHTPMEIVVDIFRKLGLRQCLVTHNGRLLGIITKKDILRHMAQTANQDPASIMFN
Chain of UniProt Q8IY22 (Q8IY22 whole entry, looked up): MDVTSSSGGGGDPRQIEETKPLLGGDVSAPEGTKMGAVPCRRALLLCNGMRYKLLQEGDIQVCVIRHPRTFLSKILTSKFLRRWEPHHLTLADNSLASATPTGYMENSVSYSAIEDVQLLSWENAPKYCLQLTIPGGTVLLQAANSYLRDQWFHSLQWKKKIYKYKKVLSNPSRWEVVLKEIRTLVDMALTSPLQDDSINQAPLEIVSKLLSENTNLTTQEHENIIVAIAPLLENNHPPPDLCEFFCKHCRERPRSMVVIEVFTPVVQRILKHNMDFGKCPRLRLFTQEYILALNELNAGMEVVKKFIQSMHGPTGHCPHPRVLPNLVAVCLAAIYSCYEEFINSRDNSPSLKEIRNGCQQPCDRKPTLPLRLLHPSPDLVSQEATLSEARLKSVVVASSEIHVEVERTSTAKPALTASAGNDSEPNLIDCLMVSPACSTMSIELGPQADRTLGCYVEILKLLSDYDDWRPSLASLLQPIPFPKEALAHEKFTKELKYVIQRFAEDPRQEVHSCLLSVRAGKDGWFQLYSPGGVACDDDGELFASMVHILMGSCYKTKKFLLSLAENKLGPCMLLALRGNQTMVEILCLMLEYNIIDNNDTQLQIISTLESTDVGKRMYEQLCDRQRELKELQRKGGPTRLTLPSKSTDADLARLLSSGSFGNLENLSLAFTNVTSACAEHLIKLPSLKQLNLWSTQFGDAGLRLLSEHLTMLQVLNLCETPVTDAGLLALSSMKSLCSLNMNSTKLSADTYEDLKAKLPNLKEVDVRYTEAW
Chain of UniProt O94760 (O94760 whole entry, looked up): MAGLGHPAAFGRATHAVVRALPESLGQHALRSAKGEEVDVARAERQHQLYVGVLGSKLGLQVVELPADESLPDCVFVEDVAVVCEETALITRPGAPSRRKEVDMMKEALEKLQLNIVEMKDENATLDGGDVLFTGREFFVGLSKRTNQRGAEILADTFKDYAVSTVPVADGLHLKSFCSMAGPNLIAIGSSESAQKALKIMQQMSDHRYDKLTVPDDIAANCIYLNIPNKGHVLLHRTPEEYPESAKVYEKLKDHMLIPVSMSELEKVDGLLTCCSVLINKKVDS
Chain of UniProt O75534 (O75534 whole entry, looked up): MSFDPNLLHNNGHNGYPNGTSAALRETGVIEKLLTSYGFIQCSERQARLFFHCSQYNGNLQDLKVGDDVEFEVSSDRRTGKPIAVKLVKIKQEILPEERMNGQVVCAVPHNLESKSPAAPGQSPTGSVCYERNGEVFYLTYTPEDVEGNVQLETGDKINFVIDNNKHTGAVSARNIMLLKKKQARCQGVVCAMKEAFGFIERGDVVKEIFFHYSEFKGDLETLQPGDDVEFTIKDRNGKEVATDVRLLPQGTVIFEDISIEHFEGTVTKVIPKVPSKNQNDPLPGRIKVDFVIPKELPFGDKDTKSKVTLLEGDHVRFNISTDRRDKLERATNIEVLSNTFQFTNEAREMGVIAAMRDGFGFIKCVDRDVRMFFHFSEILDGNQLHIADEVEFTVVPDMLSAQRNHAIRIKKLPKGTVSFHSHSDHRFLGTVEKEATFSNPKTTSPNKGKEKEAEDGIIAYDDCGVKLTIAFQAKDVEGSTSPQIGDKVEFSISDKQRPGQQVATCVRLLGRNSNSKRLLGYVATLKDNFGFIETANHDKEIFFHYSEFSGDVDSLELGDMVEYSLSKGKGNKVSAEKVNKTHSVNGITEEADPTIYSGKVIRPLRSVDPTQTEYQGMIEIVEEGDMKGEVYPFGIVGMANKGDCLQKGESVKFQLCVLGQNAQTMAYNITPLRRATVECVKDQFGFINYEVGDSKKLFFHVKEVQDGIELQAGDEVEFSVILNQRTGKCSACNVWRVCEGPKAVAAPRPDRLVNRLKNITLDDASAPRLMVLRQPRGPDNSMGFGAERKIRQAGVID
Chain of UniProt Q96MX0 (Q96MX0 whole entry, looked up): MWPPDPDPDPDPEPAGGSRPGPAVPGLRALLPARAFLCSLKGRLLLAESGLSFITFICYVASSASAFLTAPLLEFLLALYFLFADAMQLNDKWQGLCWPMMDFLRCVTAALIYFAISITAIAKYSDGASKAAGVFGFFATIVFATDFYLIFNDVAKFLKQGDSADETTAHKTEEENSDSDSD
Chain of UniProt P06732 (P06732 whole entry, looked up): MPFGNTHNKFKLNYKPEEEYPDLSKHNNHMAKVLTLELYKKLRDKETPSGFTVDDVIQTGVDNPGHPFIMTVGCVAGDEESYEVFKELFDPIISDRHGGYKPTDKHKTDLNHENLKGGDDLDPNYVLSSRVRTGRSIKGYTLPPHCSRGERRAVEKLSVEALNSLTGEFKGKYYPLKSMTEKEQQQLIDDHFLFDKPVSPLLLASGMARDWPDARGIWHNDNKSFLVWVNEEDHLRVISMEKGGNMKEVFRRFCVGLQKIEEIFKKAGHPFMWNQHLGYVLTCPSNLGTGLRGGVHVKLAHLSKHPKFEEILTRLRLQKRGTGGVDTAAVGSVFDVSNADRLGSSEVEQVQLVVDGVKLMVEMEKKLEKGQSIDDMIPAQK
Chain of UniProt P61923 (P61923 whole entry, looked up): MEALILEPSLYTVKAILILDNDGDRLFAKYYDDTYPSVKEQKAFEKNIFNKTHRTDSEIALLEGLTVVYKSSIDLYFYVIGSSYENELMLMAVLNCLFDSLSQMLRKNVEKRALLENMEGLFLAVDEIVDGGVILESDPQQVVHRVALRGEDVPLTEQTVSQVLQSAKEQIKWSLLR
Chain of UniProt P33240 (P33240 whole entry, looked up): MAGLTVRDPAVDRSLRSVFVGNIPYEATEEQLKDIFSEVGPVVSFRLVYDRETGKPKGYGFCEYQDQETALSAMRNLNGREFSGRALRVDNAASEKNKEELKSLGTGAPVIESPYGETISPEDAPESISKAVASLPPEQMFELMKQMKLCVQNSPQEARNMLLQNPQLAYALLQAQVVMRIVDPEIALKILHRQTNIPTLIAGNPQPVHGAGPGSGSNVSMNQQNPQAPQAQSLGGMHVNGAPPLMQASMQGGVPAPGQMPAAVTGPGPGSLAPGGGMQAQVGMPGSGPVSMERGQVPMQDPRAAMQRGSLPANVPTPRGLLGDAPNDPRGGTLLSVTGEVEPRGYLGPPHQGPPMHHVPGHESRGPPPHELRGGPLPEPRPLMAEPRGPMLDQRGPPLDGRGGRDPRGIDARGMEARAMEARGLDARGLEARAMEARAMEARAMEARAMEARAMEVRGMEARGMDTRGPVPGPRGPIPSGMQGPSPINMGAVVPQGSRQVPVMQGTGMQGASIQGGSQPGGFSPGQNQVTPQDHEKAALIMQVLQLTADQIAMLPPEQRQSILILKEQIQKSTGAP
Chain of UniProt O15247 (O15247 whole entry, looked up): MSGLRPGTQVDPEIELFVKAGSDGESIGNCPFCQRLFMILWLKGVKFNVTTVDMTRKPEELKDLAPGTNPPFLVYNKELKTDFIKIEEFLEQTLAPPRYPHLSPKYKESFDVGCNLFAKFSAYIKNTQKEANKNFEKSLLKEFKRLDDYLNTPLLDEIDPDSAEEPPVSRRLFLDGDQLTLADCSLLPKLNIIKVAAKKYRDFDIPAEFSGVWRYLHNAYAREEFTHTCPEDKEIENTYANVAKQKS

Target	log2 fold change (erlotinib)	log2 fold change [1]	log2 fold change [2]	log2 fold change [3]	log2 fold change [4]	log2 fold change [5]	log2 fold change [6]	log2 fold change [7]	log2 fold change [8]	log2 fold change (IRAK-1-4 Inhibitor I)
DMXL1 (UniProt Q9Y485)	0.006	0.016	-0.015	-0.017	-0.024	-0.008	-0.026	-0.013	-0.001	0.016
CMPK2 (UniProt Q5EBM0)	-0.019	0.07	0.006	-0.035	-0.016	0.004	-0.038	-0.03	0.031	0.024
CMTM3 (UniProt Q96MX0)	0.002	-0.112	0.053	-0.084	-0.009	-0.011	-0.019	-0.083	-0.089	-0.012
CKAP2 (UniProt Q8WWK9)	0	-0.158	-0.062	-0.148	-0.015	0.006	-0.611 (active)	-0.007	0.046	0.014
COPZ1 isoform 4 (UniProt P61923)	-0.029	0.065	-0.05	-0.036	-0.142	-0.006	0	-0.08	-0.028	-0.015
CMIP (UniProt Q8IY22)	0.003	0.05	-0.008	0.055	0.035	0.023	-0.067	-0.001	-0.023	-0.011
CNOT6L (UniProt Q96LI5)	-0.011	0	0.007	-0.02	0.007	-0.04	-0.042	-0.018	-0.012	0.002
DENND4A isoform 2 (UniProt Q7Z401)	0.023	-0.021	-0.015	0.007	-0.045	0.002	-0.041	0.002	0.012	0.017
CNTN4 (UniProt Q8IWV2)	0.053	0.063	0.138	-0.03	0.053	0.046	-0.203	-0.124	0.138	0.119
CKM (UniProt P06732)	0.034	-0.167	0.003	0.023	0.058	-0.024	0	-0.017	0.038	0.044
CSPP1 (UniProt Q1MSJ5)	-0.028	-0.094	0.079	0.017	-0.088	0.021	-0.137	-0.02	0.007	-0.026
DIAPH3 (UniProt Q9NSV4)	0.042	0.07	-0.022	0.05	0.074	0.045	-0.066	-0.04	-0.082	-0.041
COG5 isoform 2 (UniProt Q9UP83)	0.073	0.016	-0.044	0.001	-0.004	0.019	0.031	0.019	0.043	-0.001
DNAH10 (UniProt Q8IVF4)	0.003	0.047	-0.059	-0.053	-0.026	0.026	-0.043	0.012	0.036	0.054
CUEDC2 (UniProt Q9H467)	-0.011	0.044	0.032	0.035	-0.02	0	-0.039	0.029	-0.106	0.013
CNNM2 (UniProt Q9H8M5)	-0.109	-0.206	0.038	0.058	–	-0.106	-0.029	0.045	0.201	0.098

Target	log2 fold change (erlotinib)	log2 fold change [1]	log2 fold change [2]	log2 fold change [3]	log2 fold change [4]	log2 fold change [5]	log2 fold change [6]	log2 fold change [7]	log2 fold change [8]	log2 fold change (IRAK-1-4 Inhibitor I)
COASY isoform 2 (UniProt Q13057)	0.006	-0.049	-0.044	-0.007	0.022	-0.018	-0.05	-0.019	0.024	-0.019
CTNNBL1 (UniProt Q8WYA6)	0.023	0.052	0.023	0.018	0.015	0.103	-0.033	-0.042	-0.033	0.088
CSDE1 isoform 4 (UniProt O75534)	-0.025	0.009	-0.035	0.001	-0.023	-0.021	-0.002	0.016	-0.001	-0.017
CHFR (UniProt Q96EP1)	-0.011	0.179	0.066	-0.068	–	-0.027	0.257	-0.023	-0.013	-0.011
DHRS1 (UniProt Q96LJ7)	0.024	0.898 (active)	-0.017	-0.008	-0.036	0.654 (active)	0.05	-0.052	0.105	-0.051
DDA1 (UniProt Q9BW61)	-0.004	-0.001	0.036	-0.03	0.008	-0.093	0.016	-0.017	-0.01	0.012
CSTF2 (UniProt P33240)	-0.036	-0.002	0.048	-0.048	0.044	0.011	-0.04	0.002	0	0.053
DDAH1 (UniProt O94760)	0	-0.008	0.006	-0.027	–	-0.006	0.035	0.032	0.051	-0.016
CHEK1 (UniProt O14757)	-0.048	-0.057	0	0.27 (active)	0.008	0.023	0.06	-0.108	0.02	-0.011
CLIC2 (UniProt O15247)	0.036	0.022	-0.005	-0.03	-0.014	-0.014	-0.014	0.019	0.015	0.006
COG7 (UniProt P83436)	0.026	-0.007	-0.025	0.034	0.012	0.006	-0.037	-0.022	0.05	-0.039
CLCN3 (UniProt P51790)	-0.047	0.043	-0.067	0.06	0.016	-0.02	0.084	-0.043	-0.117	0.083
CMBL (UniProt Q96DG6)	0.026	0.047	-0.03	-0.031	0.01	-0.002	0.045	0.006	-0.002	0.025
COQ8A (UniProt Q8NI60)	0.154	0.014	-0.057	0.008	-0.083	0.029	0.105	-0.01	0.007	-0.034
CORO7 (UniProt P57737)	-0.001	0.01	0.291	-0.089	–	-0.023	-0.047	-0.07	0.064	0.091
